Some test systems named below: MLK2; MLK3; MRCKA; MST1R; MST4.
Common to all, as to settings: concentration: 1 μM,replicates: in singlicate; n = 1
The next assay has as its system T1, MLK1.
T1 construct: gene MAP3K9

A further assay relates to T2, MRCKB.
T2 construct: gene CDC42BPB

For another assay, the system named is T3, MST1.
T3 construct: gene STK4

In another assay the test system is T4, MST2.
T4 construct: gene STK3

A further assay has as its system T5, MST3.
T5 construct: gene STK24
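Note: KINOMEscan kinase panel screen.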

With `CC(C)S(=O)(=O)N1CCN(Cc2ccc3c(c2)nc(NC(=O)c2ccsc2)n3C[C@H](O)c2ccccc2)CC1` [GW635815], the “%Inh” value in the assay with MLK1 was 90.6%; in the assay with MLK2, 43%; in the assay on MLK3 it was 79%; with MRCKA, 0%; with MRCKB it was 16%; with MST1R it was 36%. The “%Inh” value is on record as 5% in the assay with MST1, 0% in the assay on MST2, 1% in the assay with MST3 and 0% with MST4.
On to `CS(=O)(=O)c1cccc(CNc2nc(Nc3ccc4c(c3)[C@@H]3C[C@@H]4CNC3=O)ncc2C(F)(F)F)c1`, for which the “%Inh” value with MLK1 is 99.8%; in the assay with MLK2, 84%; in the assay on MLK3, 98.1%; in the assay on MRCKA, 0%; in the assay on MRCKB it was 0%; in the assay on MST1R, 0%. Moreover, the “%Inh” value in the assay with MST1 is recorded as 0%; in the assay with MST2, 18%; with MST3 it was 15%; in the assay on MST4 it was 0%.
Turning to `CS(=O)c1ccc(-c2coc3ccc(-c4n[nH]c(=O)o4)cc23)cc1` (centres unmarked), the “%Inh” value amounted to 9% in the assay on MLK1; 6% in the assay on MLK2; 0% in the assay on MLK3; 4% with MRCKA; 0% with MRCKB; 0% in the assay on MST1R. In addition, the “%Inh” value turned out to be 0% in the assay on MST1, 0% in the assay on MST2, 24% in the assay on MST3 and 5% in the assay with MST4.
For `Cn1ccc2ncnc(Oc3ccc(NC(=O)Nc4cnn(C(C)(C)C)c4)c(Cl)c3)c21`, the “%Inh” value with MLK1 came out at 30%; with MLK2, 26%; in the assay with MLK3, 0%; with MRCKA it was 0%; in the assay on MRCKB, 0%; with MST1R, 10%. Besides, the “%Inh” value in the assay on MST1 was 12%; in the assay on MST2, 0%; in the assay on MST3, 4%; in the assay with MST4, 0%.
For `COc1cc2ncn(-c3cc(OCC4CCCCC4)c(C(N)=O)s3)c2cc1OC` [GSK204559], the “%Inh” value in the assay on MLK1 is on record as 12%; in the assay on MLK2, 33%; in the assay on MLK3, 34%; in the assay on MRCKA, 0%; in the assay with MRCKB, 0%; with MST1R, 35%. For the same compound, the “%Inh” value in the assay with MST1 worked out at 11%; with MST2 it was 0%; in the assay on MST3, 0%; in the assay on MST4, 0%.
With `O=C(Nc1cccc(C(F)(F)F)c1)c1cccc(Oc2ccc3nccn3n2)c1`, the “%Inh” value in the assay on MLK1 is reported as 9%; with MLK2, 7%; in the assay with MLK3, 8%; in the assay on MRCKA, 23%; with MRCKB, 3%; in the assay with MST1R, 3%. Further, the “%Inh” value worked out at 29% in the assay on MST1, 0% in the assay on MST2, 0% in the assay with MST3 and 28% with MST4.
Regarding `COC(=O)Nc1nc2cc(Oc3ccc(NC(=O)Nc4cc(C(F)(F)F)ccc4Cl)cc3)ccc2[nH]1.Cl` [GW697465], the “%Inh” value in the assay on MLK1 worked out at 1%; in the assay with MLK2 it was 0%; in the assay on MLK3, 8%; in the assay with MRCKA, 5%; in the assay with MRCKB it was 0%; with MST1R, 41%. Moreover, the “%Inh” value with MST1, in the assay with MST2, with MST3 and in the assay on MST4 was 0% throughout.
With `CC(=O)Nc1ccc(-c2cc3ncnc(SCC(=O)O)c3s2)cc1`, the “%Inh” value in the assay on MLK1 is listed as 0%; with MLK2, 18%; with MLK3, 0%; with MRCKA it was 0%; in the assay on MRCKB, 0%; with MST1R, 25%. Moreover, the “%Inh” value with MST1 is reported as 2%; with MST2 it was 16%; in the assay on MST3, 24%; in the assay with MST4, 2%.
On to `Cl.Cl.NC[C@H](CC1CCCCC1)NC(=O)c1ccc(-c2ccnc3[nH]ccc23)s1` [GSK1581428], for which the “%Inh” value with MLK1 came to 5%; with MLK2, 0%; with MLK3, 0%; with MRCKA, 97.1%; with MRCKB it was 99.1%; with MST1R, 26%. The “%Inh” value in the assay with MST1 amounted to 0%; in the assay with MST2, 0%; with MST3, 9%; in the assay on MST4, 55%.
Regarding `O=C(Nc1n[nH]c2cc(-c3ccco3)ccc12)C1CC1` [SB-737447], the “%Inh” value with MLK1 is listed as 0%; with MLK2 it was 34%; in the assay on MLK3 it was 0%; with MRCKA, 25%; in the assay with MRCKB it was 1%; in the assay with MST1R, 0%. Further, the “%Inh” value with MST1 was determined as 0%; in the assay with MST2, 15%; with MST3 it was 17%; in the assay on MST4 it was 3%.
`OCCn1cc(-c2cnc3nnn(Cc4ccc5ncccc5c4)c3n2)cn1`: the “%Inh” value in the assay on MLK1, with MLK2, with MLK3, in the assay with MRCKA, in the assay with MRCKB and in the assay on MST1R was 0% throughout. Moreover, the “%Inh” value in the assay on MST1, in the assay with MST2, in the assay on MST3 and with MST4 was 0% throughout.
Turning to `Cn1ccc2ncnc(Oc3ccc(NC(=O)Nc4cc(C(C)(C)C)on4)c(Cl)c3)c21`, the “%Inh” value came out at 11% in the assay with MLK1; 21% with MLK2; 0% with MLK3; 13% in the assay with MRCKA; 0% in the assay on MRCKB; 73% in the assay with MST1R. Further, the “%Inh” value is given as 0% in the assay on MST1, 0% in the assay on MST2, 6% in the assay on MST3 and 0% in the assay with MST4.
As to `c1ccc(Oc2ccc(Nc3ccnc4ccc(-c5ccccn5)cc34)cc2)cc1` [GW407034], the “%Inh” value in the assay on MLK1 was 1%; in the assay with MLK2, 3%; with MLK3, 5%; with MRCKA, 2%; in the assay on MRCKB, 9%; in the assay with MST1R it was 0%. Further, the “%Inh” value with MST1 came out at 0%; in the assay with MST2 it was 0%; with MST3 it was 4%; with MST4 it was 0%.
In the case of `CC(=O)c1c(-c2ccncc2)[nH]c(-c2ccncc2)c1C` [GW493036], the “%Inh” value amounted to 4% in the assay with MLK1; 0% with MLK2; 0% in the assay with MLK3; 20% in the assay with MRCKA; 3% in the assay with MRCKB; 42% with MST1R. Further, the “%Inh” value is recorded as 11% in the assay with MST1, 8% in the assay on MST2, 0% in the assay on MST3 and 0% in the assay with MST4.
Turning to `FC(F)(F)c1cc(Br)cc(Nc2nccc(-c3cnn4ncccc34)n2)c1` [GW810578], the “%Inh” value with MLK1 worked out at 0%; in the assay with MLK2, 17%; in the assay with MLK3, 11%; with MRCKA, 0%; in the assay with MRCKB, 0%; in the assay on MST1R, 0%. The “%Inh” value with MST1 was 5%; in the assay with MST2, 0%; in the assay with MST3, 0%; in the assay on MST4, 17%.
Consider `COc1cccc(C2=C(Nc3cccc(Cl)c3)C(=O)NC2=O)c1` [SB-341556], for which the “%Inh” value was determined as 0% in the assay with MLK1; 16% in the assay on MLK2; 0% in the assay with MLK3; 0% with MRCKA; 0% with MRCKB; 0% with MST1R. Also, the “%Inh” value in the assay with MST1 was 100%; in the assay with MST2, 22%; in the assay with MST3 it was 0%; in the assay on MST4 it was 0%.
With `Cn1ccc2ncnc(Oc3ccc(NC(=O)Nc4cncc(C(F)(F)F)c4)c(Cl)c3)c21`, the “%Inh” value with MLK1, in the assay on MLK2, with MLK3, with MRCKA, in the assay on MRCKB and with MST1R was 0% each time. Besides, the “%Inh” value in the assay with MST1, with MST2, in the assay with MST3 and in the assay with MST4 was 0% in each case.

Values taken from PMC5540273 (PLoS ONE, 2017).
